Assay results taken from PubChem BioAssay (NCATS).
Values without a mark were called inactive. Calls come from the whole dose curve; as a rule, active = well fitted inhibition curve with a large enough effect; inconclusive = small, poorly fitted or top-dose-only effect; inactive = flat fitted curve, though single readings scatter.

What follows are compounds tested against DNA polymerase III PolC-type (Bacillus subtilis (strain 168)) (UniProt P13267) (assay: qHTS Validation Assay for the Inhibitors of DNA Replication in Gram-Positive Bacteria (AID 485295;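 note: reconstituted holoenzyme with PolC plus beta clamp SSB and primase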)). Conditions: Gram-positive bacterial DNA replication assay; series mostly up to 57.1 µM; activity change, negative = inhibition: at the top concentration.
DNA polymerase III PolC-type (Bacillus subtilis (strain 168)), sequence (P13267 whole entry, looked up): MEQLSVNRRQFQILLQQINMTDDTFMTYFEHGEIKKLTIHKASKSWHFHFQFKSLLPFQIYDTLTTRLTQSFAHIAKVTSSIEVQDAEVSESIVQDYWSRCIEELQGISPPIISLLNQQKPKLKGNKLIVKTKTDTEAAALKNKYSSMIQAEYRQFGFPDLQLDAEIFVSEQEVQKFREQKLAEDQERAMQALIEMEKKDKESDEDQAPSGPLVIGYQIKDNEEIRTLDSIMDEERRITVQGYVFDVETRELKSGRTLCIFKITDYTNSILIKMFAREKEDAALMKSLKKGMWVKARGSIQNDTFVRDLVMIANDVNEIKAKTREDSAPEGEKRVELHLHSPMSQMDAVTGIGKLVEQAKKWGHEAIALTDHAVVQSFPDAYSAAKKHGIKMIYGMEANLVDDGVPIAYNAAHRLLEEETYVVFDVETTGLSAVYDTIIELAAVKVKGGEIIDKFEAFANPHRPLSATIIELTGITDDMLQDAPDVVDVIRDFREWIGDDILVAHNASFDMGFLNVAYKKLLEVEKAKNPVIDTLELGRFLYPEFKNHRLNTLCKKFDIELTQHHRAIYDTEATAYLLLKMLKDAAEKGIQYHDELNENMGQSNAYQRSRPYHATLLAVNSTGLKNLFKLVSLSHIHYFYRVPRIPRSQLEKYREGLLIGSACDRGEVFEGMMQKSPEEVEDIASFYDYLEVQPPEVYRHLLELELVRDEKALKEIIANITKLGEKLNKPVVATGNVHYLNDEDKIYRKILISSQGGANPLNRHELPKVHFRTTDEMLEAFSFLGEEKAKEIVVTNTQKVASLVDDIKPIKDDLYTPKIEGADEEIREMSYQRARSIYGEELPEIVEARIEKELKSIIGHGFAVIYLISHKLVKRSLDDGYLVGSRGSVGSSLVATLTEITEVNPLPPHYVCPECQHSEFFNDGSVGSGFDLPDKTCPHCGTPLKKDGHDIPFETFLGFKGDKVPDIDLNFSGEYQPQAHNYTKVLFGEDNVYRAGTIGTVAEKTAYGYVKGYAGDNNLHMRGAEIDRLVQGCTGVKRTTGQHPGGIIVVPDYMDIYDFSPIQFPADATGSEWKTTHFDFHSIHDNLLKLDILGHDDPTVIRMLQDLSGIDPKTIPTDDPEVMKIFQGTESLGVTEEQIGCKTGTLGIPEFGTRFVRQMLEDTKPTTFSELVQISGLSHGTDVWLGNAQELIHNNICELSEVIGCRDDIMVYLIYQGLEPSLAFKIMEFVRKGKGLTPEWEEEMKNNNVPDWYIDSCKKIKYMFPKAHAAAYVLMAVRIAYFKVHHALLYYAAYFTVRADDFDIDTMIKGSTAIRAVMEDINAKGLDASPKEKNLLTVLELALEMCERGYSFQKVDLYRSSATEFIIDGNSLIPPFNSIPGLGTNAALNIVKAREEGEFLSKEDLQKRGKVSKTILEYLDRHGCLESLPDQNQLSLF
Method: B Subtilis DNA polymerase III holoenzyme complex was assayed for DNA production by fluorescent detection of the double-stranded DNA product with PicoGreen dye. The holoenzyme complex was reconstituted from the following purified protein components: DNA Polymerase III, beta subunit processivity factor, SSB single-stranded DNA binding protein, and Primase. Single-stranded, circular M13Gori was used as a substrate with dNTPs and NTPs also supplied to the substrate reagent. Compounds from the NCGC collection were incubated with the holoenzyme mixture for […] at room temperature to allow binding to occur, and then the reaction was started by the addition of substrate. After 30 min incubation at room temperature, PicoGreen solution containing EDTA was added to stop the reaction and to visualize the double-stranded DNA produced. Reaction progress was measured in a ViewLux CCD imager in fluorescence intensity mode by using 480 nm excitation and 540 nm emission filter set.
1. Thaw screening compounds.
2. Label assay plates. Prepare pipette tips, reagent reservoirs, buffers and controls.
1. Thaw Enzymes, DNA template, Nucleotides and PicoGreen dye concentrate. Thawed enzymes are stable on ice for ~1
week. Other thawed components are stable indefinitely.
2. Prepare sufficient quantities of Enzyme, Substrate and PicoGreen Quench mixes (according to Table II). For the number of
compound plates being screened.
3. Ensure that the tip wash station reservoirs have clean water and turn on recirculating chiller so that the chilled deck position
1. Load 2 uL of EDTA controls (250 mM, Background, 100 % inhibition) and 2 uL of DMSO controls (Negative control, 0%
inhibition) in the screening plates (flat-bottomed black 384-well polypropylene, Greiner Bio-one).
2. Place Enzyme mix reservoir on the chiller position of the liquid handler deck. Make sure that chiller will maintain
temperature of Enzyme mix at 4degC. Substrate mix and PicoGreen Quench can be stored at room temp.
3. Program liquid handling robotics to dispense 18 uL of Enzyme mix into assay plates. Wash tips.
4. Aspirate and dispense 2 uL of compound from compound plates, mix and Incubate at room temperature for 10 minutes.
5. Aspirate 5 ul of Substrate mix, dispense into assay plates and mix by pipetting. Wash tips.
6. Incubate at room temperature (21 +/- 1 deg C) for 20 minutes.
7. Quench reactions by addition of 25 uL PicoGreen Quench mix and mix by pipetting (using HTS robotics or bulk reagent
dispenser such as a Multidrop or uFill). Keep plates in the dark or stacked until ready to read fluorescence.
8. Read fluorescence intensity of plates on plate reader using "Fluorescein (Ex 485 nm/ Em 535 nm, 0.1s)" setting.

SMILES | activity change, negative = inhibition
N[C@@H](Cc1ccc(O)c(O)c1)C(=O)O | 12.7%
CC(C)NCC(O)c1ccc(NS(C)(=O)=O)cc1 (configuration not stated) | 5.36%
Cc1ccc(S(=O)(=O)N[C@@H](Cc2ccccc2)C(=O)CCl)cc1 | 2.66%
CCCCS(=N)(=O)CCC(N)C(=O)O (configuration not stated) | -5.52%
CC1CC2C3CCC4=CC(=O)C=C[C@]4(C)[C@@]3(F)[C@@H](O)C[C@]2(C)[C@@]1(O)C(=O)CO (some centres not stated) | 1.65%
CC(=O)[C@H]1CC[C@H]2[C@@H]3CCC4=CC(=O)CC[C@]4(C)[C@H]3CC[C@]12C | 2.77%
CCN(CC)CCn1c(=O)c(Cc2ccc(OC)cc2)nc2ccccc21 | 1.97%
CC1=C(C(=O)O)N2C(=O)[C@@H](NC(=O)C(N)c3ccccc3)[C@H]2SC1 (some centres not stated) | -2.17%
O=C(O)C1CCCN(CCC=C(c2ccccc2)c2ccccc2)C1 (configuration not stated) | -3.6%
CCN1CCCC1CNC(=O)c1cc(S(N)(=O)=O)ccc1OC (configuration not stated) | -7.9%
COc1cc2nc(N3CCCN(C)CC3)nc(NC3CCN(Cc4ccccc4)CC3)c2cc1OC | -1.54%
COc1cc2ncnc(Nc3cccc(Cl)c3)c2cc1OC | 1.4%
Nc1nc(N)c2nc(CNc3ccc(C(=O)NC(CCC(=O)O)C(=O)O)cc3)cnc2n1 (configuration not stated) | 4.14%
NC(=O)c1cccc(N)c1 | 7.73%
CCN(CC)CC#CCOC(=O)C(O)(c1ccccc1)C1CCCCC1 (configuration not stated) | 2.17%
NC(=O)c1ccc2[nH]ccc2c1 | -4.83%
OCc1ccc(-c2nn(Cc3ccccc3)c3ccccc23)o1 | 1.4%
